# Screening data deposited in PubChem BioAssay by Sanford-Burnham Center for Chemical Genomics.
# CYP2C9 inhib – human CYP2C9 inhibition. inhibition, % at 5 µM. actives 20% (n = 96,000). CYP2C9 Supersomes, luciferin-H conversion, luminescence. P11712;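 active = blocking of liver enzyme CYP2C9 beyond about 50% at 5 µM, limit read from the data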
# CYP2C19 activ – cytochrome P450 2C19 (human) activation. 96,000 tested, under 10 active. P33261. activation factor at 5 µM. recombinant CYP2C19, luciferin-H EGE luminescence; hits give high values; 0 = fully inhibited enzyme, 1 = untreated enzyme;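 active = activation factor of at least 2 at 5 µM in the primary screen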;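 also: 0 = wells with 2.5 mM tranylcypromine and 1 = vehicle-only wells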
# CYP2C19 inh – inhibitors of human CYP2C19. CYP2C19 Supersomes, luciferin-H EGE luminescence, 30 min. actives 21% (n = 96,000). inhibition, % at 5 µM. P33261;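 active = CYP2C19 inhibition above a set limit at 5 µM in the primary screen, cut at about 50% in these data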;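 also: plate controls were negative control wells for no effect and 2.5 mM tranylcypromine positive control for full effect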
# CYP2C9 activ – activators of human CYP2C9 | P11712 | recombinant CYP2C9, luciferin-H conversion, luminescence; hits give high values; factor 1 = untreated enzyme, 0 = blocked | activation factor at 5 µM | actives 1.4% (n = 96,000) | AID 1024;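 active = activation factor of 2 or more for CYP2C9 at a 5 µM dose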;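 also: 0 = sulfaphenazole-blocked wells and 1 = vehicle-only wells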
# PLAP activator – activators of human placental alkaline phosphatase; P05187; purified PLAP enzyme, luminescent substrate read-out; hits give high values; activation fold at 20 µM; actives 1.2% (n = 96,000); in the data active = activation fold above about 2
# Target sequence (P05187 whole entry, looked up): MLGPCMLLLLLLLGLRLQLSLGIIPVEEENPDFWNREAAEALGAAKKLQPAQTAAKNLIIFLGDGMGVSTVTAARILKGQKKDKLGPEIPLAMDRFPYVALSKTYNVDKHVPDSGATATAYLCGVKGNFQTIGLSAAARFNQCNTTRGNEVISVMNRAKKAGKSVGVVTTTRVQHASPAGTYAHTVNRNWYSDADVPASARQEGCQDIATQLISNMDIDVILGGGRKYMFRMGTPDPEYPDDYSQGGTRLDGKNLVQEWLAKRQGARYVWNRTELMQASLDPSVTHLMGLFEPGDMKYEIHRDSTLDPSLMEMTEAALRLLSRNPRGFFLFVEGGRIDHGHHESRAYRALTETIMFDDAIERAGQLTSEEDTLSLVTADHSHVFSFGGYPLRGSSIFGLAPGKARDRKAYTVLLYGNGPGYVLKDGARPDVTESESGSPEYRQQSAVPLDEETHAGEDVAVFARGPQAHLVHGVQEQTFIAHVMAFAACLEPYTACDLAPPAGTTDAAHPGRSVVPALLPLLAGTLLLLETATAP
# * = called active by the depositor. A selection: hits, their analogues and other compounds. The true share with any hit is near 31%.
SMILES,CYP2C9 inhib,CYP2C19 activ,CYP2C19 inh,CYP2C9 activ,PLAP activator
Cc1nn(-c2ccccn2)c2c1C(c1ccccn1)C1=C(CCCC1=O)N2 (stereo unspecified),5.4,1.1,-8.5,0.9,1.7
N#Cc1c(-c2ccccc2)c(-c2ccccc2)nn(CC(=O)NNC(=O)Nc2ccccc2)c1=O,53.0*,0.7,25.3,0.5,1.8
CCCn1c(O)c2ccc(C(=O)N=NC(=O)c3cccnc3)cc2c1O,-18.3,1.2,-22.8,1.2,1.2
COc1ccc(Cc2noc(-c3ccc(C)cc3)n2)cc1,18.5,0.9,8.4,0.8,0.9
COCCOC(=O)c1[nH]c2c(c1C)C(=O)CC(c1ccc(F)cc1)C2 (stereo unspecified),98.1*,0.2,82.6*,0,0.8
Nc1c(C(=O)NC2CCCC2)sc2nc(-c3cccs3)ccc12,43.6,0.3,71.9*,0.6,1.2
CCCC(=O)N1CCN(c2ccc([N+](=O)[O-])c(NC(C)c3ccccc3)c2)CC1 (stereo unspecified),69.5*,0.4,63.4*,0.3,1.2
CCCCNC(=O)c1c(O)c2cccc3c2n(c1=O)CCC3,-14.7,1.1,-5.4,1.1,0.8
CC(O)(CS(=O)(=O)Cc1ccccc1)C(=O)Nc1ccc(C(F)(F)F)cc1 (stereo unspecified),14.8,0.5,45.4,0.9,1.2
COc1ccc(CCn2c(N)c(C(=O)NCc3ccco3)c3nc4ccccc4nc32)cc1OC,55.9*,0.2,77.2*,0.4,1.8
CC(C)OCCCn1c(=S)[nH]c2cc3c(cc2c1=O)OCO3,-31.7,0.6,39.2,1.3,0.9
COc1ccccc1CN(Cc1ccco1)S(=O)(=O)c1ccc(-n2cnnn2)c(OC)c1,84.7*,0.3,66.7*,0.2,0.7
CCCCN(C(=O)c1ccco1)c1nnc(-c2cc(OC)c(OC)c(OC)c2)s1,-16.0,0.8,15.3,1.2,1
CCOC(=O)c1c(-c2ccccc2)oc2ccc(O)c(CN3CCOCC3)c12,48.5,0.4,56.3*,0.5,1.5
Cn1c(=O)c2c(nc(NCCCN3CCOCC3)n2Cc2ccc(Cl)cc2Cl)n(C)c1=O,25.7,0.7,33.7,0.7,1.6
CCS(=O)(=O)c1ccc2oc(SCC(=O)NCCC3=CCCCC3)nc2c1,72.4*,0.6,44.5,0.3,1
N#Cc1cc2c(=O)n3ccccc3nc2n(CCCn2ccnc2)c1=N,77.6*,0.3,70.7*,0.2,1.2
Nc1nc(Nc2cccc(F)c2)nc2ccccc12,56.0*,0.4,62.1*,0.4,1.5
CCOc1ccc(NC(=O)c2ccccc2OCC(=O)c2ccccc2)cc1,88.1*,0.4,61.3*,0.1,1.6
c1ccc(Nc2cc(Nc3ccccc3)[nH]n2)cc1,45.2,0.3,74.5*,0.5,0.9
CCn1c(SCc2ccc(OC)cc2)nnc1-c1ccncc1,11.6,0.1,92.2*,0.9,1
CCS(=O)(=O)NCCc1csc(C)n1,-3.5,1.1,-7.7,1,1.1
CCC(CC)C(=O)NCCc1ccc(OC)cc1,58.8*,0.2,77.1*,0.4,0.7
Brc1ccc(-c2nnc3n2CCCCC3)cc1,-3.4,0.8,21.5,1,0.9
CCC(=O)N1CCN(c2ccc(Cl)cc2NC(=O)Cc2ccccc2)CC1,79.3*,0.2,83.0*,0.2,1.4
SMILES,CYP2C9 inhib,CYP2C19 activ,CYP2C19 inh,CYP2C9 activ,PLAP activator
Cc1cc(C)c(S(=O)(=O)n2ccc(-c3ccc(OCCN(C)c4ccccn4)cc3)n2)c(C)c1,57.4*,0.9,13.9,0.4,1
Cc1ccc(C23CC4CC(CC(NC(=O)N5CCN(C)CC5)(C4)C2)C3)cc1,29.9,0.6,36.3,0.7,1.6
Cc1cc(Cl)ccc1OCC(=O)OC(C)C(=O)NC(N)=O (stereo unspecified),-5.7,0.6,44.9,1.1,1.1
COc1ccc(C(=O)NCc2n[nH]c(=S)n2-c2ccccc2)cc1OC,11.5,0.8,21.4,0.9,1.1
CCOc1ccc(C(=O)NCC(=O)OCC(=O)N2C(C)CCCC2C)cc1 (stereo unspecified),8.4,0.8,17.8,0.9,1.1
CCOc1ccc(-c2nc(C#N)c(NCC3CCCO3)o2)cc1 (stereo unspecified),7.3,1,-1.7,0.9,1
CC(C)CC1(C)NC(=O)N(CCN2C(=O)c3ccccc3C2=O)C1=O (stereo unspecified),48.4,0.2,75.4*,0.5,1
CCOC(=O)c1c(OCC)[nH]c2c1cc(O)c1ccccc12,46.1,0.7,29.6,0.5,1
OC1(c2cccc(C(F)(F)F)c2)CCN(c2ncnc3c2[nH]c2ccc(F)cc23)CC1,85.2*,0.3,71.0*,0.1,1.4
CCOC(=O)Cc1csc(NC(=O)c2ccc(Br)s2)n1,99.5*,0.2,77.7*,0,1.3
CCOC(=O)N1CCN(c2cc(=O)n(-c3cccc(Br)c3)c(=O)[nH]2)CC1,7.3,0.8,15.4,0.9,0.9
CCCCNC(=S)NNC(=O)CCn1nc(C)c(Br)c1C,-27.0,0.9,14.9,1.3,1.3
Cc1ccc2cc3cc(C(=O)NCCCN4CCCCCC4)oc3nc2c1,2.6,1,-1.6,1,1.2
CSc1nc2c(c(=O)[nH]1)C(c1ccncc1)C(C(=O)OC(C)C)=C(C)N2 (stereo unspecified),47.2,0.1,89.0*,0.5,1
COc1ccccc1NC(=O)c1nn(-c2cccc(C(F)(F)F)c2)ccc1=O,-166.7,1.1,-8.3,2.7*,1.1
COCCOC(=O)c1c(C)nc(SCC(=O)Nc2ccc(OC)cc2)c(C#N)c1-c1ccco1,54.0*,0.9,7.8,0.5,1.1
CCCn1c(N)c(C(=O)CN2CCN(S(=O)(=O)c3cccs3)CC2)c(=O)[nH]c1=O,12.1,0.9,10.4,0.9,1
Cc1cccc(N(CC(=O)NCc2ccco2)C(=O)CCC(=O)Nc2ccccn2)c1,22.9,0.4,57.9*,0.8,1.1
O=C(c1ccccc1NS(=O)(=O)c1cccc([N+](=O)[O-])c1)N1CCOCC1,1.1,1,-1.0,1,1
CCOC(=O)N1CCC(NS(=O)(=O)c2cc(Br)cc3c2N(C(=O)CC)CC3)CC1,3.4,0.8,20.9,1,1.2
CCC1=NN(C(=O)Cc2ccc(OC)cc2)C(O)(C(F)(F)F)C1 (stereo unspecified),9.8,0.5,52.8*,0.9,1
CCSc1n[nH]c(=O)[nH]c1=O,1.7,1,-1.0,1,1.1
O=C(Cc1ccccc1)NNC(=O)c1cccs1,0.1,0.7,29.6,1,1
COc1ccc(C2CC(=O)NC3=C2C(=O)CCC3)cc1Cl (stereo unspecified),-14.9,0.8,21.3,1.1,0.9
N#C/C(=C(\O)Cc1ccccc1)c1nc2ccccc2[nH]1,5.2,0.9,7.4,0.9,0.9
